Test results taken from the supplement of paper PMC3334620.
Whole data set: some 33,000 sequences, median “E-score (-0.5 to 0.5)” near -0.013, cut for the highest 2% near 0.3. For the sample, the highest values were picked, then their nearest neighbours and some sequences at random.

These sequences were tested against T1, Msn1 (UniProt P22148) (assay: PBM E-score (8-mer binding enrichment) (E-score (-0.5 to 0.5)); higher = stronger / more preferred TF binding). Settings: protein concentration: 200 nM; construct: GST-full length.
T1 sequence: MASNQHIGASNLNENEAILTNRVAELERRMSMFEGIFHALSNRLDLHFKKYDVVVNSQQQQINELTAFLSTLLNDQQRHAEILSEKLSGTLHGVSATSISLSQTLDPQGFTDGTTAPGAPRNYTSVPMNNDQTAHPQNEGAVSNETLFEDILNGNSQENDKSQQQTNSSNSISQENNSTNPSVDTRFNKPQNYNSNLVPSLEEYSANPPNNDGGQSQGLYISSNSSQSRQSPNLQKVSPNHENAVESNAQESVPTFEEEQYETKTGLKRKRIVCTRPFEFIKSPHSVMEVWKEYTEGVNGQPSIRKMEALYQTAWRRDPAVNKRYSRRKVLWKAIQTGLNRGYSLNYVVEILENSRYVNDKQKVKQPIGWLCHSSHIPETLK
Method: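 Universal 'all 10-mer' protein binding microarrays (Agilent AMADID 015681) probed with GST-tagged S. cerevisiae TFs (full-length or DBD) made by in vitro transcription/translation (PURExpress), about 100-200 nM. Bound TF was detected with fluorescent anti-GST. Each ungapped 8-mer (which stands for itself and its reverse complement) is scored by the PBM enrichment score (E-score), a modified Wilcoxon-Mann-Whitney statistic from -0.5 to +0.5, computed with the Universal PBM Analysis Suite. Scale: above 0.35 generally sequence-specific binding.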

| Sequence | PBM E-score |
| --- | --- |
| AGAAGAGC | -0.0669 |
| ATGGGTAA | 0.0578 |
| AGACAGAA | 0.00949 |
| CGGAGGAC | 0.0943 |
| CCGGGACA | 0.457 |
| GACACGCC | 0.324 |
| ACGGGACA | 0.384 |
| ACTTGTGA | -0.103 |
| CCATTTTC | 0.136 |
| TAATGGAA | 0.151 |
| GTGAGAAA | 0.124 |
| CAGACAAA | 0.451 |
| GCAAGGAC | 0.395 |
| CCAAATCG | -0.101 |
| GCAAATGC | -0.113 |
| GCTACCGA | -0.00569 |
| CCCAACGC | 0.0471 |
| CGCATTTA | 0.193 |
| GTACATAA | 0.306 |
| GTCAGAGA | 0.0303 |
| CGTATGGC | 0.0738 |
| AGCCACGA | -0.181 |
| GCAAATGA | -0.0127 |
| ATGTCACA | 0.363 |
| GGTCACAA | -0.0198 |

| Sequence | PBM E-score |
| --- | --- |
| GTGGGATA | -0.0948 |
| CGGTATCC | -0.224 |
| TACATGAA | 0.117 |
| CTATTCTC | -0.0396 |
| TCGGCCGA | 0.31 |
| ATGTACCA | 0.316 |
| AACCACGT | -0.0931 |
| CAATAGCA | -0.168 |
| TATGGACA | 0.476 |
| TTAGACAA | 0.394 |
| ATTTGTCA | 0.46 |
| GCCGCCTA | -0.173 |
| ATCCGAAA | 0.057 |
| TGTGCGAA | -0.0498 |
| GCCCTGCC | -0.296 |
| CACATACC | 0.0401 |
| CAAATCAA | 0.126 |
| AGGGGGCG | -0.416 |
| TAGTTGCA | 0.0158 |
| CGTACAAA | 0.356 |
| CTTTAATA | 0.193 |
| CTCAGACC | -0.138 |
| GGGACACA | 0.449 |
| CGTACGGC | -0.134 |
| ACACCGTG | -0.05 |

| Sequence | PBM E-score |
| --- | --- |
| ACATAAAG | 0.224 |
| AGCTTGTC | 0.168 |
| GTACCTGA | 0.149 |
| TCATTTAA | 0.132 |
| ATATCTGG | 0.045 |
| CGCACTTA | -0.0705 |
| TAAGTACA | 0.287 |
| GTGGGAGA | -0.317 |
| GTCTGTGA | 0.0908 |
| AGAGGCAA | -0.0984 |
| ATGTCCTG | 0.487 |
| ACAAACAC | 0.337 |
| TATATTAA | 0.232 |
| CGCATACG | -0.0304 |
| CTCAGTCA | -0.173 |
| CTAGACAA | 0.305 |
| GGTACATA | 0.341 |
| ACAATTGA | 0.257 |
| GTCCCACA | 0.319 |
| ATTGTCCC | 0.462 |
| CTCGATGA | -0.0098 |
| CTTTGTGC | 0.058 |
| AACATCCC | 0.0693 |
| CATATGTC | 0.449 |
| GAGACGAA | -0.0182 |

| Sequence | PBM E-score |
| --- | --- |
| TAGTACAA | 0.321 |
| GTGCCTGA | -0.25 |
| GGACACGA | 0.396 |
| CAGTTTAC | -0.0477 |
| GACCCCCA | -0.377 |
| CATAGACA | 0.35 |
| CCAAGGGC | -0.126 |
| ATCAGACA | 0.173 |
| ATAACAAT | 0.00977 |
| ACGTTAGT | 0.0228 |
| CCCAAGGG | -0.22 |
| TAATGTAA | 0.114 |
| GGGAGCAC | -0.276 |
| GCGGTACA | 0.0441 |
| ATGACAGG | 0.105 |
| CGTGTGTC | 0.0945 |
| AAATGTCG | 0.412 |
| ACGACAGG | 0.0905 |
| TATGGTGA | -0.0581 |
| AGAACTCT | -0.119 |
| ATGAGACC | -0.0403 |
| AAGCGCCC | -0.264 |
| AGACAATG | 0.295 |
| GGGGACCA | -0.223 |
| CACATGAA | 0.0613 |

| Sequence | PBM E-score |
| --- | --- |
| GCCGTCGC | -0.0331 |
| AATTGTTC | 0.245 |
| TAATGTCA | 0.259 |
| CTAGCCAA | 0.00535 |
| AAACGTCT | 0.24 |
| GATCGGCC | -0.0564 |
| ATGTACAA | 0.36 |
| GATGTCTA | 0.239 |
| AGACATAG | 0.32 |
| TTTACAAA | 0.12 |
| GTAATATA | 0.191 |
| AATTTCCT | 0.0244 |
| TCATCCGA | 0.183 |
| CACGCTTA | 0.0573 |
| GGGGCTGA | -0.148 |
| GCATGTCA | 0.261 |
| ATTGAGAG | -0.0651 |
| GACCTATC | 0.0973 |
| CTGGTACA | 0.329 |
| AACAAAAA | 0.15 |
| TAGGACAA | 0.491 |
| GCGCTAGA | -0.116 |
| CTCCGGGA | -0.0499 |
| AGCCAATA | -0.113 |
| CACACATA | 0.0356 |

| Sequence | PBM E-score |
| --- | --- |
| CGCCTGAC | -0.0177 |
| CACATGTG | -0.149 |
| GGACTCAC | -0.116 |
| GCCCGCAA | -0.0655 |
| GCCCGGAA | 0.0421 |
| AACAGCGT | 0.0185 |
| CAATGTGC | -0.121 |
| GGCGAAAA | 0.24 |
| AACCTTCT | -0.205 |
| AAGAGACA | 0.288 |
| CGTATGTA | 0.148 |
| CAATGTCA | 0.262 |
| CCGGACAA | 0.452 |
| CACCCGTG | -0.213 |
| CGATTTGA | -0.163 |
| CTCGCCCC | -0.302 |
| ACCAGGAC | 0.329 |
| AAACATAT | 0.258 |
| AACGGGTC | -0.155 |
| ACATTTTC | 0.337 |
| CATAAAAA | 0.181 |
| CATACTCA | 0.0936 |
| TGGACTAA | 0.183 |
| ACATTCAA | 0.134 |
| AAACGAGC | -0.0279 |

| Sequence | PBM E-score |
| --- | --- |
| AACATTTA | 0.252 |
| CTTTGTTC | 0.0603 |
| TACACTGA | 0.0723 |
| GATGGACA | 0.443 |
| CGGACCAG | -0.125 |
| AATAGCTG | -0.128 |
| CGACGCCG | 0.0839 |
| GGCGACAA | 0.069 |
| ACACATGT | 0.238 |
| AACAATAC | 0.158 |
| AGCAAAAT | 0.174 |
| CATAGTAG | 0.0607 |
| GGACATAA | 0.477 |
| GCACAAGA | -0.0415 |
| ATGTCCGA | 0.475 |
| CCCTAGCA | -0.119 |
| GATTGGAC | 0.109 |
| CGGACACC | 0.112 |
| GATGGGGA | -0.143 |
| CGGACTTA | 0.215 |
| GGCAGCGA | -0.245 |
| ACAAAAGC | 0.364 |
